# In PubChem BioAssay AID1626 (SRMLSC, 2009):
# In all, about 220,000 compounds went through this assay and about 2,000 (0.91%) were called active. About 2% were inconclusive and are not listed. Cut-off read from the data, not from the text of the source: inconclusive = inhibition above about 80% without an active follow-up result; inactive = below that; test concentration not stated here. Not all results are given here. Potency and affinity values are given separately.
# Assay: M. tuberculosis H37Rv growth inhibitors, H37Rv strain (AID 1626);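 note: bacteria incubated seven days before Alamar blue readout; 0% = bacteria only wells and 100% = bacteria with antibiotic wells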
# Details: stronger effect = higher value, concentration not given here
row,SMILES,inhibition
1,CC1CCCN(S(=O)(=O)c2ccc3c(c2)CCN3C(=O)C2CCC2)C1 (stereo not drawn),5.83% (inactive)
2,ONC(=Nc1ccc(Cl)cc1)c1ccc(Cl)cc1,-13.7% (inactive)
3,Cc1nn(-c2ccccc2)c(N)c1C(c1ccccc1)c1c(C)nn(-c2ccccc2)c1N,9.35% (inactive)
4,Cc1ccc(C(c2c(C)nn(-c3ccccc3)c2N)c2c(C)nn(-c3ccccc3)c2N)cc1,6.99% (inactive)
5,C#CCNC(=O)C1CCN(c2cc(C)nc(-c3ccccc3)n2)CC1,-0.44% (inactive)
6,CCOC(=O)c1cc([N+](=O)[O-])sc1NC(=O)c1ccc(S(=O)(=O)N2CC3(C)CC2CC(C)(C)C3)cc1 (stereo not drawn),-0.55% (inactive)
7,O=C(O)c1ccc(O)c(N2C(=O)Nc3ccccc3N2O)c1,-1.41% (inactive)
8,CC[C@@H]1C=C(C)C[C@H](C)C[C@H](OC)[C@H]2O[C@@](O)(C(=O)C(=O)N3CCCC[C@H]3C(=O)O[C@H](/C(C)=C/[C@@H]3CC[C@@H](O)[C@H](OC)C3)[C@H](C)[C@@H](O)CC1=O)[C@H](C)C[C@@H]2OC,5.69% (inactive)
9,Fc1cccc(CSc2nc3ncc(Cl)cc3[nH]2)c1,-0.1% (inactive)
10,CCc1[nH]c(=S)c(C#N)c2c1CCCC2,-2.7% (inactive)
11,COc1cc2cc(/C=C/C(=O)c3ccco3)c(Cl)nc2cc1OC,-1.16% (inactive)
12,Cc1cccc2cc(/C=C/C(=O)c3ccco3)c(Cl)nc12,7.5% (inactive)
13,CCOc1ccc2nc(Cl)c(/C=C/C(=O)c3ccco3)cc2c1,21.5% (inactive)
14,Cc1ccc(N/C=C/C(=O)c2ccco2)c(O)c1,-2.39% (inactive)
15,Cc1nc([N+](=O)[O-])cn1CC(=O)NCCCO,8.65% (inactive)
16,Cc1ccc(-n2c(CNC(=O)c3cccs3)nnc2SCC(=O)NO)cc1,2.75% (inactive)
17,COC(=O)c1ccc(CN2CCN(Cc3ccccc3)C(CCO)C2)cc1 (stereo not drawn),-3.82% (inactive)
18,COc1ccc(N(C(=O)c2ccco2)C(C(=O)NC2CCCC2)c2ccc(N(C)C)cc2)cc1OC (stereo not drawn),-5.56% (inactive)
19,COC(=O)Cc1cc(=O)n2[nH]c(C)c(-c3ccccc3)c2n1,-0.6% (inactive)
20,Cc1ccccc1-c1cc2nc(-c3ccc([N+](=O)[O-])cc3)cc(=O)n2[nH]1,-6.76% (inactive)
21,O=c1cc(-c2ccccc2)nc2c(-c3ccccc3)c(C(F)(F)F)[nH]n12,2.66% (inactive)
22,CCCc1cc(=O)n2[nH]c(C)c(-c3ccccc3)c2n1,11.9% (inactive)
23,COc1ccc(CCNCC(O)c2ccccc2)cc1 (stereo not drawn),-12.7% (inactive)
24,CC(NC(=O)c1ccccc1NC(=O)c1ccncc1)c1ccccc1 (stereo not drawn),6.19% (inactive)

row,SMILES,inhibition
1,CC(C)OC(=O)/C(=C\c1cccc2ccccc12)NC(=O)c1ccccc1,11.6% (inactive)
2,N/C(=N\OC(=O)c1ccc(Cl)cc1)c1[nH]ncc1Br,-8.82% (inactive)
3,CC(C)(C)NC(=O)c1ccc2c(c1)N(CC(=O)N1CCN(c3ccc(F)cc3)CC1)C(=O)C(C)(C)O2,8.11% (inactive)
4,O=C(O)c1cccc(S(=O)(=O)Nc2ccccc2N2CCOCC2)c1,-1.57% (inactive)
5,Cc1cccc(C(=O)O/N=C(\N)Cc2ccc([N+](=O)[O-])cc2)c1,7.62% (inactive)
6,COc1ccccc1C1(CCN=Cc2ccc(N(C)C)cc2)CCOC(C)(C)C1 (stereo not drawn),2.7% (inactive)
7,CCC(=O)/C=C1\Sc2ccc(OC)cc2N1CCO,-14.1% (inactive)
8,CCC(/C=C1\Sc2ccc(OC)cc2N1CC)=C\c1sc2ccc(OC)cc2[n+]1CCCS(=O)(=O)[O-],0.61% (inactive)
9,O=C(NC1CCS(=O)(=O)C1)C1C2CC3CC(C2)CC1C3 (stereo not drawn),0.76% (inactive)
10,O=C1CCCC(=O)C1Sc1ccc(Cl)cc1,3.4% (inactive)
11,COc1ccc(N=C/C=C2\C=C(c3ccccc3)OC(C)(C)O2)cc1,76.4% (inactive)
12,CC1(C)OC(c2ccccc2)=C/C(=C/C=Nc2ccccc2)O1,-2.83% (inactive)
13,C1CSC2(N1)C1CC3CC2CC(C1)C31NCCS1 (stereo not drawn),-4.53% (inactive)
14,Cc1cc(C)cc(NC(=O)c2ccccc2CC[N+](=O)[O-])c1,58.2% (inactive)
15,O=C(NCCCN1CCN(CCCNC(=O)c2ccc(F)cc2)CC1)c1ccc(F)cc1,-9.24% (inactive)
16,CC(C)(C)c1ccc(C(=O)NCCN2CCCC2)cc1,-0.48% (inactive)
17,CCOC(=O)c1ccc(NC(=O)NCCc2ccccc2OC)cc1,5.79% (inactive)
18,CCN(CC)C(=O)c1c(C)[nH]c(=S)c(C#N)c1-c1ccco1,-4.78% (inactive)
19,Brc1ccc(-c2cn3cccnc3n2)cc1,-1.72% (inactive)
20,Brc1ccc(-c2cn3ccccc3n2)cc1,-4.5% (inactive)
21,O=C1C2=C(CCCC2)C(=O)N1CNc1ccccc1,-13.7% (inactive)
22,O=C1CCC(=O)N1CNc1cccnc1,-9.49% (inactive)
23,CCn1c(=S)sc2c(=O)n(-c3ccccc3)c(=S)[nH]c21,-1.81% (inactive)
24,COc1ccc(C(=O)N2CCN(c3ccccc3OC)CC2)cc1,0.49% (inactive)

row,SMILES,inhibition
1,O=C(O)/C=C/c1ccc(S(=O)(=O)NCc2cccnc2)cc1,-0.59% (inactive)
2,CN(CC(O)COC(c1ccccc1)c1ccccc1)C1CCCCC1 (stereo not drawn),5.91% (inactive)
3,CC1CCCC(NC(=O)CSc2ccc(F)cc2)C1C (stereo not drawn),-2.7% (inactive)
4,Cc1cc([N+](=O)[O-])nn1CCCC(=O)Nc1cc(Oc2ccccc2)cc([N+](=O)[O-])c1,33.1% (inactive)
5,Cc1ccc(C)c(Oc2cc(NC(=O)CCCn3nc(C)c([N+](=O)[O-])c3C)cc([N+](=O)[O-])c2)c1,5.87% (inactive)
6,Cc1c(Cl)c([N+](=O)[O-])nn1CCCC(=O)Nc1cccc(Cl)c1,-0.67% (inactive)
7,Cc1ccccc1Oc1cc(NC(=O)CCCn2nc(C)c([N+](=O)[O-])c2C)cc([N+](=O)[O-])c1,4.71% (inactive)
8,Cc1cc([N+](=O)[O-])nn1CCCC(=O)Nc1cc(Oc2ccc(F)cc2)cc([N+](=O)[O-])c1,76% (inactive)
9,Cc1nn(CCCC(=O)Nc2cc(Oc3ccccc3)cc([N+](=O)[O-])c2)c(C)c1[N+](=O)[O-],4.46% (inactive)
10,CN1CCC(C2(O)c3ccccc3CCc3ccccc32)CC1,-4.72% (inactive)
11,Cc1ccc(-c2nn(-c3ccccc3)cc2/C=N/NC(=O)CSc2nnc(C)n2-c2ccccc2)cc1,5.75% (inactive)
12,COc1cc(NC(=O)CCCc2c[nH]c3ccccc23)cc(OC)c1,13% (inactive)
13,COc1ccc(/C=N/NC(=O)c2cc(C34CC5CC(CC(C5)C3)C4)[nH]n2)cc1OC,-1.09% (inactive)
14,COCCN1C(=O)N[C@@H](c2cccc(F)c2)C(C(=O)OC)=C1C,-7.87% (inactive)
15,CC(=O)c1ccc(NC(=O)C(NC(=O)c2ccccc2)=C(C)C)cc1,-4.51% (inactive)
16,Cc1cccc2nc(-c3cccnc3)c(Nc3ccccc3)n12,-0.36% (inactive)
17,Cc1ccc2nc(-c3cccnc3)c(Nc3ccccc3C)n2c1,5.59% (inactive)
18,Clc1ccc(-c2nc3ncccn3c2Nc2ccc3c(c2)OCO3)cc1,7.95% (inactive)
19,Cc1ccc2nc(-c3ccncc3)c(Nc3ccccc3)n2c1,2.3% (inactive)
20,Cc1cccc2nc(-c3ccco3)c(Nc3ccccc3)n12,-7.83% (inactive)
21,Cc1ccc2nc(-c3ccco3)c(Nc3ccccc3)n2c1,2.97% (inactive)
22,Clc1ccc(-c2nc3cnccn3c2Nc2ccc3c(c2)OCO3)cc1,31% (inactive)
23,Cc1ccccc1Nc1c(-c2ccncc2)nc2ccc(Cl)cn12,-2.88% (inactive)
24,CCN1CCN(C(=O)COc2ccc3c(c2)C(=O)CC2(CCN(C(C)=O)CC2)O3)CC1,-8.68% (inactive)

row,SMILES,inhibition
1,CCOC(=O)C1CCN(C(=O)CSc2ccc(Cl)cc2)CC1,1.63% (inactive)
2,O=C(c1ccc([N+](=O)[O-])c(CS(=O)(=O)c2ccc(Cl)cc2)c1)N1CCCCC1,3.1% (inactive)
3,CCOC(=O)CSc1ccc2nnc(CCNS(=O)(=O)c3ccc(C)cc3)n2n1,4.15% (inactive)
4,Cc1oc(C(C)(C)C)c(CN2CCCC2)c1C(=O)O,5.71% (inactive)
5,Cc1cccc(-c2nnc(SCC#N)n2C)c1,1.96% (inactive)
6,CCOC(=O)c1cc(C(C)(C)C)nc(SC)c1C#N,0.56% (inactive)
7,COc1ccc(C(O)P(=O)(OCC(C)C)OCC(C)C)c(OC)c1 (stereo not drawn),5.08% (inactive)
8,Cc1cc(C)n2nc(C(=O)Nc3nccs3)nc2n1,-4.36% (inactive)
9,O=c1c2c3c(sc2nc2sc(CN4CCOCC4)cn12)CCCC3,-5.88% (inactive)
10,O=C(O)CCSCC(=O)Nc1c(C(=O)C2CC2)oc2ccccc12,-2.71% (inactive)
11,CC(=O)Nc1c(C(=O)C2CC2)oc2ccccc12,8.66% (inactive)
12,CC1(C)Cc2ccccc2C(N/N=C/c2ccc([N+](=O)[O-])cc2)=N1,3.59% (inactive)
13,CSCCC(NC(=O)c1ccc([N+](=O)[O-])cc1Cl)C(=O)OCC(=O)NCCCc1ccccc1 (stereo not drawn),-2.31% (inactive)
14,Cc1cnc(C(=O)Nc2ccccc2-c2ccc(C)o2)cn1,-0.7% (inactive)
15,CC(=O)Nc1ccccc1-c1ccc(C)o1,-8.39% (inactive)
16,CCC(=O)N(C)CCc1cc2c(c(OC)c1/C=N/NC(=O)[C@H]1C[C@@H]1c1ccccc1)OCO2,-2.15% (inactive)
17,CN(C)c1ccc(NC(=S)NC(=O)/C=C/c2ccc(Cl)cc2)cc1,5.85% (inactive)
18,COc1cc(C(CCN2CCOCC2)c2c(OC)cc(OC)c3c(C)cc(=O)oc23)cc(OC)c1OC (stereo not drawn),-15.3% (inactive)
19,COc1cc(C(CCN2CCCC2)c2c(OC)cc(OC)c3ccc(=O)oc23)cc(OC)c1OC (stereo not drawn),-13% (inactive)
20,COc1cc(C(CCN2CCCC2)c2c(OC)cc(OC)c3c(C)cc(=O)oc23)cc(OC)c1OC (stereo not drawn),-6.56% (inactive)
21,COc1cc(C(CCN2CCCCC2)c2c(OC)cc(OC)c3c(C)cc(=O)oc23)cc(OC)c1OC (stereo not drawn),-3.67% (inactive)
